# Screens from PubChem BioAssay.
# This is a sample that favours compounds with a hit; in the whole collection about 14% have one here.
# Sm TGR block: blocks Schistosoma mansoni thioredoxin glutathione reductase; Potency, µM (highest dose often 114 µM), for inactives: at the top dose activity change, negative = inhibition, actives largely listed as inhibitors; AID 485364; 360,000 tested, 3% active; purified TGR, DTNB reduction, TNB absorbance 405 nm; Q962Y6; note: potency is the fitted concentration of half-maximal effect; nearly all actives have a fitted effect of over 60% in size
#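 TGR 20 nM + NADPH 100 uM (dispensed conc.), cpd preinc 15 min RT; start with NADPH (500 uM addition) then DTNB (15 mM addition). Kinetic TNB absorbance, 405 nm filter. Four-parameter Hill fit across titration.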
# Pf growth 48h: P. falciparum growth inhibition at 48 hours (one generation) | Potency, µM (doses to about 28.7 µM), for the others: at the highest dose activity change, negative = inhibition, hits mostly inhibitors | 310,000 tested, 5.9% active | P. falciparum luciferase growth in erythrocytes, 48 h; note: potency is the fitted concentration of half-maximal effect
#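 Growth was read as firefly luciferase luminescence after a 48 h, 37 C, 5% CO2 exposure of compounds to reporter-bearing P. falciparum cultures (0.1% parasitemia, 2% hematocrit final) in Albumax-supplemented RPMI 1640.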
# HCMV antiviral: human cytomegalovirus inhibition; HFF cells, HCMV-luciferase reporter, 72 h; stronger effect = lower value; 410,000 tested, 4.5% active; activity change, negative = inhibition, % at 57.5 µM; in the data active = activity change below about -60%; inconclusive = no clear call, values can overlap the other calls; inactive = above about -39%
#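 HFF cells seeded 16 h at 37C, treated with compounds, infected with luciferase-reporter HCMV at MOI 1 PFU/cell; luciferase read at 72 h post infection, normalized to buffer-only and Salinomycin controls.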
# Giardia FBPA inh: blocks Giardia fructose-bisphosphate aldolase activity | purified Giardia FBPA | 290,000 tested, 0.71% active | A8B2U2 | AID 2451 | Potency, µM (titrated, usually from 59.6 µM), for inactives: top-dose activity, negative = inhibition, most hits filed as inhibitors; note: potency is the fitted concentration of half-maximal effect; nearly all actives have a fitted effect of over 55% in size
# Target sequence (A8B2U2 whole entry, looked up): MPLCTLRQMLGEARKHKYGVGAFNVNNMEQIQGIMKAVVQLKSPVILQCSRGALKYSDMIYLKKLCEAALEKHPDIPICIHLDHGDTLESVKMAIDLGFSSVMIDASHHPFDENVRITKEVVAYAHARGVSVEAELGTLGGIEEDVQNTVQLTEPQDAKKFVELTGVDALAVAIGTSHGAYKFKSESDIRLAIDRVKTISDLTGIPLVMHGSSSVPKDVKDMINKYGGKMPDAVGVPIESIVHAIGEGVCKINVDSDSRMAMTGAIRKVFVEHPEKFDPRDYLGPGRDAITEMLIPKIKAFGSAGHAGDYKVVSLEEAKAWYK
#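 Giardia FBPA (40 nM reagent) was preincubated 10 min at RT with compound (up to 57.5 uM final), then substrate plus GAPDH/TPI/NAD/arsenate coupling system with diaphorase/resazurin was added; resorufin fluorescence (525/598 nm) was read after 20 min.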
# Pf growth 96h: P. falciparum growth inhibition at 96 hours; Potency, µM (doses to about 28.7 µM), for the others: at the top dose activity change, negative = inhibition, hits mostly inhibitors; AID 504834; 320,000 tested, 6.9% active; P. falciparum luciferase reporter growth, 96 h; note: potency is the fitted concentration of half-maximal effect
#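 Luminescence readout: decreased luciferase signal marks inhibited growth of reporter-expressing P. falciparum in infected red cells (2% hematocrit, 0.05% parasitemia final), exposed to compound two generations (96 h, 37 C, 5% CO2).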
# Starred values were filed as active, the others as inactive; ? = inconclusive; . = not tested or not shown. Unless noted, calls come from the whole dose curve; as a rule, active = well fitted curve in the direction sought with a large enough effect; inconclusive = small, poorly fitted or top-dose-only effect, or another doubt; inactive = no such curve, though single readings can be large; an effect the other way counts as inactive or inconclusive. % is set by controls: 0 for no effect and ±100 for the full control effect.
SMILES,Sm TGR block,Pf growth 48h,HCMV antiviral,Giardia FBPA inh,Pf growth 96h
C#CCOCCOCCOCCNc1nc(N2CCN(C(=O)[C@H]([C@@H](C)CC)n3cc([C@@H](N)Cc4ccc(O)cc4)nn3)CC2)nc(N2CCN(C(=O)[C@H](CCCCN)n3cc([C@@H](N)C(C)CC)nn3)CC2)n1 (some centres undefined),-3%,47%,.,-15%,33%
O=C(NC1CCCC1)C1CCN(C(=O)c2ccccc2Cl)CC1,5%,4%,-7,10%,2%
CC(C(=O)c1ccc(-c2ccccc2)cc1)[n+]1ccccc1 (centres undefined),1%,8.3µM*,-97*,2%,2.3µM*
COc1ccccc1Nc1nc(-c2ccccc2)nc2ccccc12,19%,6%,?,-1%,-1%
CCCCCC#CC[C@@H](O)/C=C/C=C/C=C\[C@@H](O)CCCC(=O)O,.,.,.,3%,.
O=C1CSC(=S)N1/N=C/c1ccc(O)c(O)c1O,?,?,.,7.9µM*,?
COC(=O)C(Cc1c[nH]c2ccccc12)NC(=O)c1cc(-c2ccc(OC)c(OC)c2)oc1C (centres undefined),-26%,2.9µM*,43,-4%,?
COc1cc2c(cc1OC)CN(C(=O)c1ccco1)CC2,?,15%,19,1%,?
COc1ccc(N2C(=O)CC(N(CCc3ccccc3)C(=O)/C=C/C(=O)O)C2=O)cc1 (centres undefined),?,6%,27,7%,?
O=c1c(-c2cccs2)nc2cnc(Oc3cccc(Cl)c3)nc2n1C[C@H]1CCCO1,.,.,.,-7%,.
COc1ccc(CC(=O)Nc2ccc(N3CCCC3)c(C)c2)cc1,50µM*,?,-22,-14%,?
CC1CCCCN1S(=O)(=O)c1ccc(C(=O)Nc2ccccc2-c2nc3ccccc3[nH]2)cc1 (centres undefined),?,1.9µM*,-32,-1%,?
CCc1nnc(NC(=O)CSc2ncnc3c2cnn3-c2ccc(OC)cc2)s1,0%,57%,85,.,0.0037µM*
O=C(NCCO)c1nc(C(=O)c2ccccc2)c2ccccc2n1,4%,7%,-15,.,36%
COc1ccccc1NC(=O)c1ccc(-c2ccccc2F)o1,-3%,43%,50,-4%,6%
CCCn1c(N)cc(=O)n(CCC)c1=O,1%,-19%,-15,0%,0%
COc1ccccc1NC(=O)N(C)C[C@H]1OCc2cnnn2CCCC(=O)N([C@H](C)CO)C[C@@H]1C,.,.,-8,.,.
Cc1ccc(NC(=O)Cn2nc3c(cc2=O)CCCC3)cc1Cl,1%,.,-8,.,.
CCC(C)(C#CCN1CCCCC1)OCCC#N (centres undefined),40µM*,15%,7,-3%,?
F[B-](F)(F)c1cncnc1,.,.,10,.,.
Cc1cc(/C=C(\C#N)C(=O)OCC(=O)N(C)c2c(N)n(Cc3ccccc3)c(=O)[nH]c2=O)c(C)n1CC(C)C,.,.,60,.,.
COCCCN(C(=O)CCOc1ccc(C)cc1)c1c(N)n(Cc2ccccc2)c(=O)[nH]c1=O,-4%,-7%,-8,.,2%
CN(C)S(=O)(=O)N1CCN(c2ccc([N+](=O)[O-])c(NC3CC3)c2)CC1,-1%,4.1µM*,22,-12%,?
Cc1ccc(S(=O)(=O)Nc2nc3ccccc3nc2NCc2ccco2)cc1,13µM*,118%,39,-16%,.
CC(=O)Nc1ccc2nc(CN3CCN(CC=C(C)C)C(CCO)C3)ccc2c1 (centres undefined),20µM*,11%,-33,19%,?
SMILES,Sm TGR block,Pf growth 48h,HCMV antiviral,Giardia FBPA inh,Pf growth 96h
CCC(=O)Nc1ccc(-c2cc(-c3ccccc3)nc(-c3ccc(NC(=O)CC)cc3)n2)cc1,0%,?,-38,11%,13µM*
CC(NC(=O)COC(=O)C1CCCCC1)c1ccccc1 (centres undefined),.,.,3,.,.
CN(Cc1cccnc1)C(=O)Cc1ccc(NS(=O)(=O)c2cccc(C(F)(F)F)c2)cc1,-7%,-17%,13,4%,-24%
Cc1ccc(S(=O)(=O)Cc2nc(-c3ccc(C(=O)NCc4ccccc4F)cc3)oc2C)cc1,7.9µM*,.,.,.,.
FC(F)(F)C1=NNC(c2ccc3ccccc3c2)=NN1,.,.,-35,.,.
Cc1c(C(=O)NC(=S)Nc2ccc(NC(=O)c3cccs3)cc2)oc2ccccc12,0.63µM*,-9%,-35,-16%,?
CCOc1ccccc1C1C(C#N)=C(N)Oc2cc(C)n(Cc3ccccn3)c(=O)c21 (centres undefined),35µM*,3%,12,?,-3%
CCOC(=O)c1ccc(N2C(=O)CC(Sc3ncccn3)C2=O)cc1 (centres undefined),40µM*,11%,-14,-29%,3%
CCCCCCCC/C=C\CCCCCCCC(=O)NCCc1ccc(O)c(O)c1,-17%,10µM*,-17,-15%,?
COc1ccc2cc3c(N)nn(C(=O)c4ccccc4Cl)c3nc2c1,-1%,8.3µM*,-70*,3%,?
COC(=O)c1ccc(Cn2cnc3c(sc4nc(N5CCOCC5)c5c(c43)CCCC5)c2=O)o1,?,1.7µM*,0,20%,26%
Cc1ccc(S(=O)(=O)NC(=O)Nc2cc(C)no2)cc1,-6%,0%,24,6%,-2%
Cn1nc(C(=O)OCC(=O)Nc2cc(Cl)ccc2C#N)c2ccccc2c1=O,6%,7%,7,.,-20%
CC(C)CC1NC(=O)C(CCCN)NC(=O)C(C(C)C)NC(=O)C2CCCN2C(=O)C(Cc2ccccc2)NC(=O)C(CC(C)C)NC(=O)C(CCCN)NC(=O)C(C(C)C)NC(=O)C2CCCN2C(=O)C(Cc2ccccc2)NC1=O (centres undefined),.,-99%,.,5%,2.4µM*
N=C1c2ccccc2CN1NC(=O)CC12CC3CC(CC(C3)C1)C2,-3%,?,54,3%,1.9µM*
CNC(=O)CN(c1cc(OCCOC)c(Cl)cc1Cl)S(=O)(=O)c1ccccc1,6%,283%,-21,1%,?
COc1ccc(-c2csc3nc(C)n(-n4cccc4)c(=O)c23)cc1,-5%,?,-62*,-1%,-19%
CN1CCN(C(CNS(=O)(=O)c2ccc([N+](=O)[O-])cc2)c2ccc(F)cc2)CC1 (centres undefined),-30%,?,-10,.,41%
O=C(NC1CCCC1)C(c1ccc(O)cc1)N(CC1CCCO1)C(=O)C1COc2ccccc2O1 (centres undefined),1%,?,-22,-4%,15%
